Bioassay records deposited in PubChem by National Center for Advancing Translational Sciences (NCATS).
Hits are enriched below; roughly 7.3% of the tested compounds scored in any of these assays.
FMDV inh: High Throughput Screening for Foot and Mouth Disease Virus Antivirals; 410,000 compounds, 1.2% hits; FMDV antiviral cell-based qHTS; AID 1159524, 2015; Potency, µM (titrated, usually from 57.9 µM), inactives show top-dose activity change, negative = inhibition, hits mostly inhibitors; calls by dose curve; tested in HEK293T cells; also: read-out not given here; potency is read from the fitted curve at half-maximal effect; nearly all actives have a fitted effect of over 45% in size
HCV inhibitor: qHTS Assay for Inhibitors of Hepatitis C Virus (HCV). 340,000 compounds, 3.4% hits. Potency, µM (series often up to 41.8 µM), for inactives: at the highest dose activity change, negative = inhibition, actives largely listed as inhibitors. Huh7.5.1 HCVcc-Cre infection, luciferase reporter, 44 h; active = well fitted inhibition curve with a large enough effect; inconclusive = small, poorly fitted or top-dose-only effect, or another doubt; inactive = no such curve, though single readings can be large or run the other way; also: potency is read from the fitted curve at half-maximal effect
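Infectious HCV cell culture screen: compound-treated cells (1,000/well, pre-plated 4 h) are infected with HCVcc-Cre at roughly 0.5 moi and grown 44 h. Infection is quantified by luciferase signal after 15 min substrate incubation at room temperature.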
VACV Venus inh: qHTS for Stage-Specific Inhibitors of Vaccinia Orthopoxvirus: Venus Reporter Primary qHTS | Potency, µM (series often up to 36.5 µM), without a hit: top-dose activity change, negative = inhibition, usual class: inhibitors | Vaccinia virus Venus reporter expression, fluorescence | 330,000 compounds, 0.46% hits; calls by dose curve; tested in A549 cells; also: potency is read from the fitted curve at half-maximal effect; nearly all actives have a fitted effect of over 30% in size
HCMV antiviral: qHTS Assay for inhibitors of the human cytomegalovirus (HCMV) | activity change, negative = inhibition, % at 57.5 µM | AID 1259415, 2018 | 410,000 compounds, 4.5% hits | HFF cells, HCMV-luciferase reporter, 72 h; hits give low values; in the data active = activity change below about -60%; inconclusive = no clear call, values can overlap the other calls; inactive = above about -39%
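Luciferase read-out from HCMV-luciferase-infected HFFs (MOI 1 PFU/cell) 72 h post infection at 37C; compounds added after 16 h cell attachment; activity normalized between buffer-only basal and Salinomycin (10uM) inhibitor controls.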
VACV mCherry inh: qHTS for Stage-Specific Inhibitors of Vaccinia Orthopoxvirus: mCherry Reporter Primary qHTS; Potency, µM (series often up to 36.5 µM), inactives show at the top dose activity change, negative = inhibition, actives largely listed as inhibitors; Vaccinia virus mCherry reporter infection, fluorescence; 310,000 compounds, 0.63% hits; AID 720579, 2013; calls by dose curve; tested in A549 cells; also: potency is read from the fitted curve at half-maximal effect; nearly all actives have a fitted effect of over 35% in size
Numbers without * were called inactive; i = inactive; ? = inconclusive; nt = no result shown; ! = a repeat was not active; [ ] = remark or other dose. % is scaled to controls: 0 for no effect and ±100 for the full control effect.

SMILES | FMDV inh | HCV inhibitor | VACV Venus inh | HCMV antiviral | VACV mCherry inh
COc1ccc(NC(=O)N2c3ccc(OC)cc3[C@@H](NS(C)(=O)=O)[C@H](C)[C@H]2c2ccccc2)cc1 | nt | nt | nt | -20 | nt
C=CCc1ccccc1OCC(O)CN1CCN(c2ccccc2OC)CC1 (configuration not stated) | ? | ? | -13% | -64*! | ?
Cc1ccc(S(=O)(=O)N2CCC(=O)N(CCOCc3cccc(F)c3)CC2)cc1 | -15% | -1%[8.37 µM] | -19% | -7 | -9%
COc1cccc(C(c2sc3nc(-c4ccco4)nn3c2O)N2CCOCC2)c1 (configuration not stated) | 3% | nt | 4% | -3 | 4%
CCc1ccc(C(=O)NN(C(=O)c2ccc(CC)cc2)C(C)(C)C)cc1 | -11% | -24% | -9% | -25 | -22%
Cc1nc2ccccn2c1C(=O)CSc1ccc(Cl)cc1Cl | -13% | ? | nt | -35 | nt
Cc1ccc(-c2csc(=Nc3cccnc3)n2CCCn2ccnc2)cc1C | 16µM* | ? | ? | -95* | -12%
Cc1sc2ncnc(Sc3nnnn3-c3ccccc3)c2c1C | nt | ? | ? | -71* | 11µM*!
COc1ccc(C(=O)N/N=C/c2ccc3cccc(OCc4ccccc4)c3n2)cc1 | -29% | 8.9µM* | ? | 15 | ?
Cc1n[nH]c(C)c1CCc1nc2c3ccccc3nc(SCC(=O)Nc3ccccc3F)n2n1 | -12% | ? | ? | -73* | ?
O=C(CCSCc1ccc(Cl)cc1)N1CCN(c2ccccc2F)CC1 | -19% | nt | -5% | -33 | -10%
C=Cc1ncc(OC)c2c1[nH]c1ccccc12 | 16µM* | ? | ? | nt | ?
C/C(=N/NC(=O)c1cnccn1)c1ccncc1 | 22% | 17% | 9% | 12 | 6%
Cc1cccc(N2CCN(CC(O)COc3ccc4ccccc4c3)CC2)c1 (configuration not stated) | -22% | 6% | -9% | 11 | i
COc1ccccc1NS(=O)(=O)c1cccc(NC(=O)C2CC(=O)N(Cc3ccccc3)C2)c1 (configuration not stated) | -15% | 14µM* | -26% | 3 | -23%
COC(=O)c1ccc(-n2nnc(-c3nsc(NC(=O)c4ccc(Cl)cc4)n3)c2C)cc1 | -18% | nt | 5% | 14 | 2%
Cc1csc(NC(=O)c2cn3ccccc3n2)n1 | 14µM* | 4% | -6% | 0 | 0%
CCOC(=O)CC(NC(=O)C(Cc1ccc(N(CCCl)CCCl)cc1)NC(C)=O)C(=O)OCC (configuration not stated) | -30% | ? | -8% | -92* | i
O=C(Nc1ccc(-c2nc3ccccc3s2)cc1)C1=COCCO1 | 10µM* | 6% | -2% | -21 | i
Cc1cccc2ccccc12 | nt | nt | nt | -8 | nt
COc1cccc(-c2cnc3c(NC=O)cc(-c4ccc(OC)cc4OC)cn23)c1 | ? | nt | ? | -92* | ?
CCC(C)Sc1oc(-c2ccco2)nc1S(=O)(=O)c1ccc(C)cc1 (configuration not stated) | 26% | nt | -13% | -16 | -14%
CC(C)N(C(=O)C[n+]1ccc(/C=N/O)cc1)C(C)C | -9% | 21% | nt | -19 | nt
CCn1c2ccccc2c2cc(NC(=O)CSc3nnc(-c4ccc(OC)c(OC)c4)n3N)ccc21 | 4% | 3% | nt | 6 | nt
CC(C)c1ccc(C(=O)NC(=S)NCc2cccnc2)cc1 | -27% | -12% | -14% | -74* | -22%
Cc1ccc(-n2cnc3cc(C(=O)NCc4ccc(F)cc4)ccc32)c(C)c1 | -14% | nt | -10% | -20 | -6%
Cn1nnnc1Sc1ncnc2scc(-c3cccc(Br)c3)c12 | -96% | nt | nt | -18 | nt
CCn1c(=O)cc(SCC(=O)NCc2ccc(F)cc2Cl)c2ccccc21 | -29% | nt | 9% | 13 | -5%
COc1ccc(OC)c(NC(=O)CSc2nccn2-c2cc(C)cc(C)c2)c1 | 0% | nt | -13% | -6 | -17%
O=C(CCCN1C(=O)/C(=C/c2cccs2)SC1=S)Nc1ccccn1 | 0% | 11% | 2% | -98* | -22%
